Test results as given in the supplement of paper PMC4022240.
± gives the standard deviation.

Key:
Assay in all cases: peptide microarray binding signal (635 nm), min-max normalized on array (fraction of array maximum); higher = stronger binding
Details in all cases: peptide region: H3 20-32
[1] = target: T1, HaloTag-ATRX ADD domain (163-292)
T1 chain: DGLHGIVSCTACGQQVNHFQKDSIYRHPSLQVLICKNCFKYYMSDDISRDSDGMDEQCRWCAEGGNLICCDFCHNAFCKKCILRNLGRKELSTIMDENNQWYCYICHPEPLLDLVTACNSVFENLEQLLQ
How it was run: (§1)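 Two probe formats were used for 1 h at 4°C: biotin-labelled HaloTag reader fusions (10 nM to 1 μM) with streptavidin-Alexa Fluor 647, and rabbit histone antibodies (1:10,000 to 1:2,000) with anti-rabbit Alexa 647. Both were applied to nitrocellulose arrays of histone 13-mer peptide–cellulose conjugates printed in triplicate with a Cy3 tracer and blocked overnight at 4°C. Signal was read at 635 nm and misprints at 532 nm on an Axon GenePix 4000B. Binding signal is expressed as the triplicate-spot mean intensity, min-max scaled for each library.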

[2] = target: HaloTag-ING2 PHD (mouse Ing2 200-280)
How it was run: as §1

[3] = target: anti-H3K4me3 antibody ab8580
How it was run: as §1

[4] = target: anti-H3K9me3 antibody ab8898
How it was run: as §1

[5] = peptide modifications: H3K23me2 H3K27ac, binder concentration: 1:2,000 dilution
[6] = peptide modifications: H3K23me2 H3K27ac, binder concentration: 1:10,000 dilution
[7] = peptide modifications: H3K23ac H3K27me3, binder concentration: 1:2,000 dilution
[8] = peptide modifications: H3K23ac H3K27me3, binder concentration: 1:10,000 dilution
[9] = peptide modifications: H3K23me2 H3K27me3, binder concentration: 1:2,000 dilution
[10] = peptide modifications: H3K23me2 H3K27me3, binder concentration: 1:10,000 dilution
[11] = peptide modifications: H3K23me2 H3K27me1, binder concentration: 1:2,000 dilution
[12] = peptide modifications: H3K23me2 H3K27me1, binder concentration: 1:10,000 dilution
[13] = peptide modifications: H3K23me1 H3K27me3, binder concentration: 1:2,000 dilution
[14] = peptide modifications: H3K23me1 H3K27me3, binder concentration: 1:10,000 dilution
[15] = peptide modifications: H3K23ac, binder concentration: 1:2,000 dilution
[16] = peptide modifications: H3K23ac, binder concentration: 1:10,000 dilution
[17] = peptide modifications: H3K23ac H3K27me2, binder concentration: 1:2,000 dilution
[18] = peptide modifications: H3K23ac H3K27me2, binder concentration: 1:10,000 dilution
[19] = peptide modifications: H3K23me2, binder concentration: 1:2,000 dilution
[20] = peptide modifications: H3K23me2, binder concentration: 1:10,000 dilution
[21] = peptide modifications: H3K23me1, binder concentration: 1:2,000 dilution
[22] = peptide modifications: H3K23me1, binder concentration: 1:10,000 dilution
[23] = peptide modifications: H3K23me3, binder concentration: 1:2,000 dilution
[24] = peptide modifications: H3K23me3, binder concentration: 1:10,000 dilution

LATKAARKSAPAT [H3 20-32 L A T Kme2 A A R Kac S A P A T]
peptide microarray binding signal ([1]; peptide modifications: H3K23me2 H3K27ac, binder concentration: 50 nM): 0.008464 ± 6.7e-05
peptide microarray binding signal ([1]; peptide modifications: H3K23me2 H3K27ac, binder concentration: 500 nM): 0.01538 ± 0.00011
peptide microarray binding signal ([2]; peptide modifications: H3K23me2 H3K27ac, binder concentration: 10 nM): 0.0514 ± 0.0022
peptide microarray binding signal ([2]; peptide modifications: H3K23me2 H3K27ac, binder concentration: 100 nM): 0.0701 ± 0.0049
peptide microarray binding signal [3, 5]: 0.0156 ± 0.00055
peptide microarray binding signal [3, 6]: 0.0145 ± 0.00025
peptide microarray binding signal [4, 5]: 0.0072 ± 0.0012
peptide microarray binding signal [4, 6]: 0.00513 ± 0.00017

LATKAARKSAPAT [H3 20-32 L A T Kac A A R Kme3 S A P A T]
peptide microarray binding signal ([1]; peptide modifications: H3K23ac H3K27me3, binder concentration: 50 nM): 0.006363 ± 3.7e-05
peptide microarray binding signal ([1]; peptide modifications: H3K23ac H3K27me3, binder concentration: 500 nM): 0.00867 ± 0.00016
peptide microarray binding signal ([2]; peptide modifications: H3K23ac H3K27me3, binder concentration: 10 nM): 0.0207 ± 0.00046
peptide microarray binding signal ([2]; peptide modifications: H3K23ac H3K27me3, binder concentration: 100 nM): 0.0281 ± 0.00085
peptide microarray binding signal [3, 7]: 0.0464 ± 0.0087
peptide microarray binding signal [3, 8]: 0.044 ± 0.0054
peptide microarray binding signal [4, 7]: 0.253 ± 0.019
peptide microarray binding signal [4, 8]: 0.122 ± 0.0084

LATKAARKSAPAT [H3 20-32 L A T Kme2 A A R Kme3 S A P A T]
peptide microarray binding signal ([1]; peptide modifications: H3K23me2 H3K27me3, binder concentration: 50 nM): 0.0058 ± 9.2e-05
peptide microarray binding signal ([1]; peptide modifications: H3K23me2 H3K27me3, binder concentration: 500 nM): 0.00581 ± 0.00013
peptide microarray binding signal ([2]; peptide modifications: H3K23me2 H3K27me3, binder concentration: 10 nM): 0.01343 ± 4.8e-05
peptide microarray binding signal ([2]; peptide modifications: H3K23me2 H3K27me3, binder concentration: 100 nM): 0.0205 ± 0.00075
peptide microarray binding signal [3, 9]: 0.02482 ± 0.00013
peptide microarray binding signal [3, 10]: 0.0215 ± 0.00042
peptide microarray binding signal [4, 9]: 0.0892 ± 0.0073
peptide microarray binding signal [4, 10]: 0.0609 ± 0.0066

LATKAARKSAPAT [H3 20-32 L A T Kme2 A A R Kme S A P A T]
peptide microarray binding signal ([1]; peptide modifications: H3K23me2 H3K27me1, binder concentration: 50 nM): 0.00715 ± 0.00054
peptide microarray binding signal ([1]; peptide modifications: H3K23me2 H3K27me1, binder concentration: 500 nM): 0.0135 ± 0.00043
peptide microarray binding signal ([2]; peptide modifications: H3K23me2 H3K27me1, binder concentration: 10 nM): 0.0174 ± 0.00096
peptide microarray binding signal ([2]; peptide modifications: H3K23me2 H3K27me1, binder concentration: 100 nM): 0.0216 ± 0.00093
peptide microarray binding signal [3, 11]: 0.00978 ± 0.0012
peptide microarray binding signal [3, 12]: 0.0104 ± 0.00071
peptide microarray binding signal [4, 11]: 0.00618 ± 0.00062
peptide microarray binding signal [4, 12]: 0.00628 ± 0.00021

LATKAARKSAPAT [H3 20-32 L A T Kme A A R Kme3 S A P A T]
peptide microarray binding signal ([1]; peptide modifications: H3K23me1 H3K27me3, binder concentration: 50 nM): 0.005266 ± 3.8e-05
peptide microarray binding signal ([1]; peptide modifications: H3K23me1 H3K27me3, binder concentration: 500 nM): 0.00848 ± 0.00016
peptide microarray binding signal ([2]; peptide modifications: H3K23me1 H3K27me3, binder concentration: 10 nM): 0.0135 ± 0.00027
peptide microarray binding signal ([2]; peptide modifications: H3K23me1 H3K27me3, binder concentration: 100 nM): 0.01991 ± 8.1e-05
peptide microarray binding signal [3, 13]: 0.0287 ± 0.0026
peptide microarray binding signal [3, 14]: 0.0313 ± 0.0019
peptide microarray binding signal [4, 13]: 0.078 ± 0.0011
peptide microarray binding signal [4, 14]: 0.0363 ± 0.0019

LATKAARKSAPAT [H3 20-32 L A T Kac A A R K S A P A T]
peptide microarray binding signal ([1]; peptide modifications: H3K23ac, binder concentration: 50 nM): 0.00514 ± 8.6e-05
peptide microarray binding signal ([1]; peptide modifications: H3K23ac, binder concentration: 500 nM): 0.00843 ± 0.00057
peptide microarray binding signal ([2]; peptide modifications: H3K23ac, binder concentration: 10 nM): 0.0139 ± 0.0003
peptide microarray binding signal ([2]; peptide modifications: H3K23ac, binder concentration: 100 nM): 0.021 ± 0.00086
peptide microarray binding signal [3, 15]: 0.00479 ± 0.00097
peptide microarray binding signal [3, 16]: 0.00388 ± 0.00011
peptide microarray binding signal [4, 15]: 0.002703 ± 1.4e-05
peptide microarray binding signal [4, 16]: 0.00265 ± 8.4e-05

LATKAARKSAPAT [H3 20-32 L A T Kac A A R Kme2 S A P A T]
peptide microarray binding signal ([1]; peptide modifications: H3K23ac H3K27me2, binder concentration: 50 nM): 0.00426 ± 0.0002
peptide microarray binding signal ([1]; peptide modifications: H3K23ac H3K27me2, binder concentration: 500 nM): 0.00929 ± 0.0011
peptide microarray binding signal ([2]; peptide modifications: H3K23ac H3K27me2, binder concentration: 10 nM): 0.0152 ± 0.0015
peptide microarray binding signal ([2]; peptide modifications: H3K23ac H3K27me2, binder concentration: 100 nM): 0.0206 ± 0.00053
peptide microarray binding signal [3, 17]: 0.00765 ± 0.0019
peptide microarray binding signal [3, 18]: 0.00719 ± 0.00029
peptide microarray binding signal [4, 17]: 0.00344 ± 0.001
peptide microarray binding signal [4, 18]: 0.00329 ± 0.00032

LATKAARKSAPAT [H3 20-32 L A T Kme2 A A R K S A P A T]
peptide microarray binding signal ([1]; peptide modifications: H3K23me2, binder concentration: 50 nM): 0.00671 ± 0.00021
peptide microarray binding signal ([1]; peptide modifications: H3K23me2, binder concentration: 500 nM): 0.0138 ± 0.00038
peptide microarray binding signal ([2]; peptide modifications: H3K23me2, binder concentration: 10 nM): 0.0263 ± 0.0081
peptide microarray binding signal ([2]; peptide modifications: H3K23me2, binder concentration: 100 nM): 0.0536 ± 0.02
peptide microarray binding signal [3, 19]: 0.00836 ± 0.0018
peptide microarray binding signal [3, 20]: 0.0156 ± 0.0071
peptide microarray binding signal [4, 19]: 0.00609 ± 0.0003
peptide microarray binding signal [4, 20]: 0.00479 ± 0.00052

LATKAARKSAPAT [H3 20-32 L A T Kme A A R K S A P A T]
peptide microarray binding signal ([1]; peptide modifications: H3K23me1, binder concentration: 50 nM): 0.0042 ± 0.00011
peptide microarray binding signal ([1]; peptide modifications: H3K23me1, binder concentration: 500 nM): 0.00714 ± 0.00042
peptide microarray binding signal ([2]; peptide modifications: H3K23me1, binder concentration: 10 nM): 0.0107 ± 0.00011
peptide microarray binding signal ([2]; peptide modifications: H3K23me1, binder concentration: 100 nM): 0.0176 ± 0.00097
peptide microarray binding signal [3, 21]: 0.00564 ± 0.0011
peptide microarray binding signal [3, 22]: 0.0116 ± 0.0039
peptide microarray binding signal [4, 21]: 0.00267 ± 0.00032
peptide microarray binding signal [4, 22]: 0.00242 ± 0.00013

LATKAARKSAPAT [H3 20-32 L A T Kme3 A A R K S A P A T]
peptide microarray binding signal ([1]; peptide modifications: H3K23me3, binder concentration: 50 nM): 0.00323 ± 0.00014
peptide microarray binding signal ([1]; peptide modifications: H3K23me3, binder concentration: 500 nM): 0.00476 ± 6.4e-05
peptide microarray binding signal ([2]; peptide modifications: H3K23me3, binder concentration: 10 nM): 0.00931 ± 0.00034
peptide microarray binding signal ([2]; peptide modifications: H3K23me3, binder concentration: 100 nM): 0.0181 ± 0.00055
peptide microarray binding signal [3, 23]: 0.0211 ± 0.0028
peptide microarray binding signal [3, 24]: 0.0168 ± 0.00023
peptide microarray binding signal [4, 23]: 0.0113 ± 0.0027
peptide microarray binding signal [4, 24]: 0.00634 ± 0.00064
